Results reported in PubChem BioAssay AID1159580 (chemical genetic matrix, 2015).
Where “and” joins values, the source holds several entries; their conditions need not be identical. Equal entries are not always repeated. In all, about 5,500 compounds went through this assay and about 2,000 (36%) were called active. Not shown: some 18% with an inconclusive outcome. Rule as the data show it: active = normalized growth mostly below about 0.91 (no sharp cut-off); inconclusive = no clear call, values can overlap the other calls; inactive = mostly above about 0.92. The list shows a part of the results.

Experiment: chemical genetic growth profiling, strain panel (AID 1159580);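 also: tested at 20 µM; growth read once vehicle control cultures reached saturation at 30 °C; 1 = growth at the plate median or of vehicle wells; lower values mean less growth of the strain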
Conditions: growth OD

Measured: normalized growth

NCCc1ccc(O)c(O)c1
inactive: S. cerevisiae deletion strains, locus YJL187C, strain SWE1 (second series), active compounds read low 0.965 | S. cerevisiae deletion strains, locus YJR043C, strain POL32, active compounds read low 1.03 | S. cerevisiae deletion strains, locus YJR066W, strain TOR1, active compounds read low 0.958 and 0.96 | S. cerevisiae deletion strains, locus YJR075W, strain HOC1, active compounds read low 0.98 and 0.981 | S. cerevisiae deletion strains, locus YKL009W, strain mrt4, active compounds read low 0.964 | S. cerevisiae deletion strains, locus YKL068W, active compounds read low 0.981 | S. cerevisiae deletion strains, locus YKL085W, strain MDH1 (second series), active compounds read low 0.994 | S. cerevisiae deletion strains, locus YKL085W, strain MDH1, active compounds read low 0.994 | S. cerevisiae deletion strains, locus YKL160W, strain elf1, active compounds read low 1 | S. cerevisiae deletion strains, locus YKR001C, strain vps1, active compounds read low 0.995 | S. cerevisiae deletion strains, locus YKR026C, strain gcn3, active compounds read low 1 | S. cerevisiae deletion strains, locus YKR091W, strain srl3, active compounds read low 1.01 | S. cerevisiae deletion strains, locus YLL001W, strain dnm1, active compounds read low 0.983 | S. cerevisiae deletion strains, locus YLL026W, active compounds read low 1 | S. cerevisiae deletion strains, locus YLL041C, strain sdh2, active compounds read low 0.991 | S. cerevisiae deletion strains, locus YLR027C, strain aat2, active compounds read low 1.01 | S. cerevisiae deletion strains, locus YLR039C, strain RIC1, active compounds read low 0.99 | S. cerevisiae deletion strains, locus YLR058C, strain SHM2, active compounds read low 0.985 | S. cerevisiae deletion strains, locus YLR102C, strain apc9, active compounds read low 0.992 | S. cerevisiae deletion strains, locus YLR113W, strain HOG1, active compounds read low 1.07 and 1.04 | S. cerevisiae deletion strains, locus YLR221C, strain rsa3, active compounds read low 0.982 | S. cerevisiae deletion strains, locus YLR258W, strain gsy2, active compounds read low 1 | S. cerevisiae deletion strains, locus YLR262C, strain YPT6 (second series), active compounds read low 0.998 | S. cerevisiae deletion strains, locus YLR262C, strain YPT6, active compounds read low 0.969 | S. cerevisiae deletion strains, locus YLR268W, strain sec22, active compounds read low 1.01 | S. cerevisiae deletion strains, locus YLR320W, strain mms22, active compounds read low 1 | S. cerevisiae deletion strains, locus YLR330W, strain CHS5, active compounds read low 0.998 | S. cerevisiae deletion strains, locus YLR342W, strain FKS1 (second series), active compounds read low 0.981 | S. cerevisiae deletion strains, locus YLR342W, strain FKS1, active compounds read low 0.999 | S. cerevisiae deletion strains, locus YLR357W, strain rsc2, active compounds read low 0.985 | S. cerevisiae deletion strains, locus YLR370C, strain arc18, active compounds read low 1.01 | S. cerevisiae deletion strains, locus YLR371W, strain rom2, active compounds read low 0.992 | S. cerevisiae deletion strains, locus YLR384C, strain iki3, active compounds read low 0.99 | S. cerevisiae deletion strains, locus YLR418C, strain cdc73, active compounds read low 0.999 | S. cerevisiae deletion strains, locus YML016C, strain PPZ1, active compounds read low 0.991 | S. cerevisiae deletion strains, locus YML032C, strain rad52, active compounds read low 1.01 | S. cerevisiae deletion strains, locus YML120C, strain ndi1, active compounds read low 1.01 | S. cerevisiae deletion strains, locus YML124C, strain tub3, active compounds read low 1 | S. cerevisiae deletion strains, locus YMR058W, strain fet3, active compounds read low 1.02 | S. cerevisiae deletion strains, locus YMR078C, strain ctf18, active compounds read low 0.991 | S. cerevisiae deletion strains, locus YMR125W, strain sto1, active compounds read low 1.01 | S. cerevisiae deletion strains, locus YMR129W, active compounds read low 1.01 | S. cerevisiae deletion strains, locus YMR205C, strain PFK2, active compounds read low 1.03 | S. cerevisiae deletion strains, locus YMR223W, strain ubp8, active compounds read low 0.972 | S. cerevisiae deletion strains, locus YMR231W, strain pep5, active compounds read low 1.01 | S. cerevisiae deletion strains, locus YMR307W, strain GAS1, active compounds read low 1.03 | S. cerevisiae deletion strains, locus YNL067W, strain RPL9B, active compounds read low 0.968 | S. cerevisiae deletion strains, locus YNL071W, strain lat1, active compounds read low 1 | S. cerevisiae deletion strains, locus YNL153C, strain GIM3, active compounds read low 0.973 and 0.99 | S. cerevisiae deletion strains, locus YNL175C, strain NOP13, active compounds read low 1 | S. cerevisiae deletion strains, locus YNL183C, strain NPR1, active compounds read low 1 and 0.946 | S. cerevisiae deletion strains, locus YNL197C, strain WHI3, active compounds read low 0.993 | S. cerevisiae deletion strains, locus YNL209W, strain ssb2, active compounds read low 1 | S. cerevisiae deletion strains, locus YNL224C, strain SQS1, active compounds read low 1 | S. cerevisiae deletion strains, locus YNL233W, strain BNI4, active compounds read low 0.984 | S. cerevisiae deletion strains, locus YNL248C, strain rpa49, active compounds read low 0.985 | S. cerevisiae deletion strains, locus YNL250W, strain rad50, active compounds read low 1 | S. cerevisiae deletion strains, locus YNL271C, strain bni1, active compounds read low 0.991 | S. cerevisiae deletion strains, locus YNL298W, strain CLA4, active compounds read low 1 | S. cerevisiae deletion strains, locus YNL307C, strain MCK1, active compounds read low 1 | S. cerevisiae deletion strains, locus YNL322C, strain KRE1 (second series), active compounds read low 0.99 | S. cerevisiae deletion strains, locus YNR049C, strain mso1, active compounds read low 1.01 | S. cerevisiae deletion strains, locus YNR052C, strain pop2, active compounds read low 1.01 | S. cerevisiae deletion strains, locus YOL012C, strain htz1 0.769 | S. cerevisiae deletion strains, locus YOL147C, strain pex11, active compounds read low 0.998 | S. cerevisiae deletion strains, locus YOR001W, strain rrp6, active compounds read low 0.997 | S. cerevisiae deletion strains, locus YOR061W, strain CKA2, active compounds read low 0.993 | S. cerevisiae deletion strains, locus YOR069W, strain VPS5, active compounds read low 0.998 | S. cerevisiae deletion strains, locus YOR080W, strain dia2, active compounds read low 1.01 | S. cerevisiae deletion strains, locus YOR083W, strain WHI5 (second series), active compounds read low 0.984 | S. cerevisiae deletion strains, locus YOR083W, strain WHI5, active compounds read low 1.01 | S. cerevisiae deletion strains, locus YOR106W, strain vam3, active compounds read low 0.981 | S. cerevisiae deletion strains, locus YOR136W, strain idh2, active compounds read low 0.999 | S. cerevisiae deletion strains, locus YOR144C, strain elg1, active compounds read low 0.997 | S. cerevisiae deletion strains, locus YOR184W, strain ser1, active compounds read low 0.995 | S. cerevisiae deletion strains, locus YOR231W, strain MKK1, active compounds read low 1.07 and 1.04 | S. cerevisiae deletion strains, locus YOR265W, strain rbl2, active compounds read low 1.01 | S. cerevisiae deletion strains, locus YOR270C, strain vph1, active compounds read low 1.06 | S. cerevisiae deletion strains, locus YOR290C, strain snf2, active compounds read low 1.01 | S. cerevisiae deletion strains, locus YOR316C, strain cot1, active compounds read low 0.993 | S. cerevisiae deletion strains, locus YPL051W, strain arl3, active compounds read low 0.974 | S. cerevisiae deletion strains, locus YPL055C, strain LGE1, active compounds read low 0.974 | S. cerevisiae deletion strains, locus YPL078C, strain atp4, active compounds read low 1.02 | S. cerevisiae deletion strains, locus YPL106C, strain sse1, active compounds read low 0.968 | S. cerevisiae deletion strains, locus YPL240C, strain hsp82, active compounds read low 1.01 | S. cerevisiae deletion strains, locus YPL256C, strain CLN2, active compounds read low 1.03 and 1.04 | S. cerevisiae deletion strains, locus YPR119W, strain clb2, active compounds read low 0.995 | S. cerevisiae deletion strains, locus YPR141C, strain kar3, active compounds read low 0.969 | S. cerevisiae deletion strains, locus YPR163C, strain tif3, active compounds read low 0.997 | S. cerevisiae deletion strains, locus YPR167C, strain met16, active compounds read low 0.999 | S. cerevisiae deletion strains, strain wtn01, active compounds read low 0.994 | S. cerevisiae strains, strain wild type, active compounds read low 0.993
